# Screening results deposited in PubChem BioAssay by National Center for Advancing Translational Sciences (NCATS).
# RORgamma inh: qHTS for inhibitors of ROR gamma transcriptional activity; Nuclear receptor ROR-gamma (Mus musculus), P51450; Drosophila S2 Gal4-RORgamma UAS-luciferase reporter, 20 h; actives 5.4% (n = 310,000); Potency, µM (series often up to 53.6 µM), for the others: at the highest dose activity change, negative = inhibition, actives largely listed as inhibitors; note: potency is the fitted concentration of half-maximal effect; nearly all actives have a fitted effect of over 60% in size
# Target sequence (P51450 whole entry, looked up, the tested form may be a part): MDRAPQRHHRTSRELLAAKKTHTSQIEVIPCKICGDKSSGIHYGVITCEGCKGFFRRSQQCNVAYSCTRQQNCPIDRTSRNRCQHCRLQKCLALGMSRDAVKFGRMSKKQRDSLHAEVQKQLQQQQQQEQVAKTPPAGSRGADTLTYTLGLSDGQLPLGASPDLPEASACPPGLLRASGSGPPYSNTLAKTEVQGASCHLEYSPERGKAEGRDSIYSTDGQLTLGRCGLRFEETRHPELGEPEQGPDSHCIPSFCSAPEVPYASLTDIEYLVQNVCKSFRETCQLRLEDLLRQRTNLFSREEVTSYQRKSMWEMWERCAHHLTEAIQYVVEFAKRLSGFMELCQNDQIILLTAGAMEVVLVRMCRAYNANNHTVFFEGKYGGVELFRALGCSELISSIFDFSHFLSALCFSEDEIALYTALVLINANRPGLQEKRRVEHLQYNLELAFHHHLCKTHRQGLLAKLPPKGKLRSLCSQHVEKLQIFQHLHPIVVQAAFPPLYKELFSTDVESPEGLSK
#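 Luciferase reporter read in Schneider cells carrying Gal4-RORγ (mouse) and UAS-Photinus luciferase; cells given compound 1 h before 700 uM copper sulfate induction, then incubated 20 h at ambient temperature.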
# DT40 TDP1 CPT: qHTS for Inhibitors of human tyrosyl-DNA phosphodiesterase 1 (TDP1): qHTS in cells in presence of CPT. chicken DT40 Tdp1-/-;hTDP1 cells + 20 nM CPT, ATP luminescence, 48 h. Potency, µM (series often up to 46.2 µM), for the others: at the highest dose activity change, negative = growth inhibition, usual class: inhibitors. actives 12% (n = 420,000); note: potency is the fitted concentration of half-maximal effect; nearly all actives have a fitted effect of over 55% in size
#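 Cell growth measured by CellTiter-Glo luminescence after a minimum 48 h, 37 C compound exposure with 20 nM CPT in Tdp1-knockout DT40 cells stably expressing hTDP1, seeded 400/well; qHTS titration format.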
# LDHA block: qHTS assay for inhibitors of human lactate dehydrogenase; L-lactate dehydrogenase A chain (Homo sapiens), P00338; purified LDHA, NADH/diaphorase-resazurin fluorescence; hits give low values; activity change, % (values are at about 110 or 230 µM); actives 0.15% (n = 480,000); in the data active = activity change below about -30%; inconclusive = mostly about -25% to -30%;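 note: plate controls were DMSO wells for no effect and wells without enzyme for full effect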
#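 Resorufin fluorescence (ex540/em590), read at 0 and 20 min after diaphorase/resazurin addition, reports the NADH left after a 5 min room-temperature reaction of 2 nM human LDH5 with 0.06 mM NADH and 0.2 mM pyruvate.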
# Gal4-VP16 FLuc: VP16 counterscreen qHTS for inhibitors of ROR gamma transcriptional activity | Drosophila S2 Gal4-VP16 UAS-luciferase, luminescence, 20 h | Potency, µM (titrated, usually from 53.6 µM), without a hit: top-dose activity, negative = inhibition, hits mostly inhibitors | actives 3.5% (n = 310,000) | AID 2546, 2010;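 note: Gal4-VP16 expression switched on by copper sulfate through the metallothionein promoter; potency is the fitted concentration of half-maximal effect; nearly all actives have a fitted effect of over 50% in size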
# IL1B secr inh: qHTS for Inhibitors of Inflammasome Signaling: IL-1-beta AlphaLISA Primary Screen. THP-1 LPS/ATP IL-1B secretion, AlphaLISA, 16 h; hits give low values. activity change, % at 57.5 µM. actives 4.7% (n = 360,000). AID 743279, 2014; in the data active = activity change below about -50%; inconclusive = mostly about -30% to -49%
#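 Secreted IL-1B measured by AlphaLISA bead assay after 16 h compound exposure of THP-1 cells; compounds (final up to 57.5 uM) added 1 h before LPS (250 ng/mL) and ATP (1.25 mM) stimulation; lower signal means less secretion.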
# TDP1 cell noCPT: qHTS for Inhibitors of human tyrosyl-DNA phosphodiesterase 1 (TDP1): qHTS in cells in absence of CPT. actives 15% (n = 420,000). DT40 Tdp1-/- hTDP1 cells, no CPT, ATP luminescence, 48 h. AID 686978, 2013. Potency, µM (highest dose often 46.2 µM), without a hit: top-dose activity change, negative = growth inhibition, usual class: inhibitors; note: potency is the fitted concentration of half-maximal effect; nearly all actives have a fitted effect of over 55% in size
#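 Readout: luminescence from CellTiter-Glo after 30 min in the dark at RT. Cells: DT40 Tdp1-/- with stable hTDP1, 400/well. Exposure: compounds alone, ≥48 hr, 37 °C.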
# The depositor's hits bear a star; ? = inconclusive; / = no result given; [ ] = remark or other dose. This is a sample that favours compounds with a hit; in the whole collection about 18% have one here. Unless noted, calls come from the whole dose curve; as a rule, active = well fitted curve in the direction sought with a large enough effect; inconclusive = small, poorly fitted or top-dose-only effect, or another doubt; inactive = no such curve, though single readings can be large; an effect the other way counts as inactive or inconclusive. Unless noted, % is set by controls: 0 for no effect and ±100 for the full control effect.
SMILES,RORgamma inh,DT40 TDP1 CPT,LDHA block,Gal4-VP16 FLuc,IL1B secr inh,TDP1 cell noCPT
CSc1ccccc1OCc1cc(C(=O)NCC(C)Oc2cccnc2)no1 (stereo unspecified),/,?,0.0,/,-17.4,16.4µM*
COc1ccc(NS(=O)(=O)c2cc(OC)ccc2NC(=O)c2cc(C)oc2C)cc1,0.0%,5.17µM*,3.5,-3.3%,41.4,2.59µM*
O=C(Nc1cccc(N2CCCC2=O)c1)c1nn(-c2ccccc2)c(=O)c2ccccc12,/,/,2.2,/,/,/
CCN(CC(=O)Nc1ccccc1OC)CC(=O)Nc1ccccc1-c1ccccc1,-0.6%,7.31µM*,?,5.3%,26.7,9.2µM*
COCCNC(=O)c1ccc(CSc2nc3ccncc3n2Cc2ccccc2)cc1,/,-2.7%,-1.0,/,/,-24.4%
COc1ccc(-n2ncc(C(=O)NCCc3ccsc3)c2C2CCN(C(=O)OC(C)(C)C)CC2)cc1,/,23.1µM*,4.4,/,/,?
COc1ccccc1OCc1ccc(C(=O)NCCN(C)C)o1,35.2%,5.5%,-1.9,-15.5%,27.8,13.3%
CC(C)=CCC/C(C)=C/CNC(=O)C[C@H]1C[C@H](C(=O)N(C(C)C)C(C)C)[C@@]2(C)c3[nH]c4cc(CCC(=O)N(C)C)ccc4c3CCN2C1=O,/,10.3µM*,7.8,/,-66.8*,9.2µM*
O=S(=O)(O)CC(S)CS (stereo unspecified),14.8%,8.41µM*,-2.2,-5.1%,/,4.73µM*
Cc1ccc2oc(C(=O)N(C)Cc3ccon3)c(C)c2c1,13.5%,-18.8%,-3.8,-13.4%,-2.6,-43.1%
CC(C)N(Cc1ccccc1)C(=O)COC(=O)c1ccc(F)cc1F,/,/,0.3,/,/,/
CN(C)c1nn2c(-c3ccccc3)nnc2o1,/,0.1%,0.8,/,3.0,-25.8%
Cc1cccc(NC(=O)CCCCCn2c(=O)[nH]c3ccsc3c2=O)c1,/,2.5%,-3.5,/,/,?
Cc1ccc(SC(C(=O)c2ccccc2)C(=O)c2ccccc2)cc1,/,/,-10.1,/,/,/
CNC(=O)c1[nH]cnc1C(=O)Nc1ccc(C)cc1,3.98µM*,-21.5%,-6.7,4.47µM*,11.4,-10.4%
COC(=O)N/N=C/c1cn(Cc2c(Cl)cccc2Cl)c2ccccc12,-15.9%,-16.8%,-3.0,-7.4%,-7.9,?
Cc1ccc(S(=O)(=O)NCC(=O)N/N=C/c2ccccc2O)cc1,5.62µM*,5.17µM*,5.7,?,116.1,6.51µM*
COc1ccc2[nH]c(=O)c(CN(Cc3nnnn3Cc3ccco3)C3CCCCC3)cc2c1,-3.0%,?,-0.3,3.3%,-11.1,16.4µM*
C/C(=N\NC(=O)c1ccc(O)cc1)c1ccc2c(c1)OCCO2,/,0.2%,-2.8,/,13.3,15.9%
CC(C)c1nnc(NC(=O)c2ccc3ccccc3n2)s1,/,/,9.9,/,/,/
CCOc1ccccc1C(=O)Nc1nnc(CC)s1,?,16.4µM*,-2.3,?,14.1,20.6µM*
CCOC(=O)N1CCN(C(C(=O)O)c2c[nH]c3ccc(C)cc23)CC1 (stereo unspecified),/,/,-7.6,/,/,/
CCOCCn1c(=O)c2c(nc(-n3nc(C)c(C)c3C)n2CC)n(C)c1=O,/,/,0.3,/,/,/
CN(CC(=O)Nc1ccc(Cl)c(C(F)(F)F)c1)CC(=O)NC1CCCC1,/,/,0.6,/,/,/
Cc1c(C(=S)Nc2ccccc2)cnn1-c1ccccc1,?,20.6µM*,-7.3,-5.2%,-28.6,-23.4%
SMILES,RORgamma inh,DT40 TDP1 CPT,LDHA block,Gal4-VP16 FLuc,IL1B secr inh,TDP1 cell noCPT
COc1ccc(OCCn2cc(C=O)c3ccccc32)cc1,?,?,-4.1,-23.2%,-9.9,?
COc1cccc(-c2ccc3c(c2)C2CC3CCN2C(C)=O)c1 (stereo unspecified),/,-1.7%,5.1,/,19.3,?
Cc1cc(C(=O)NC(C)c2cccc(C(F)(F)F)c2)c(C)o1 (stereo unspecified),/,/,1.3,/,/,/
O=c1c2cc(F)ccc2sn1-c1ccc(F)cc1,/,2.59µM*,6.0,/,-114.1*,3.26µM*
CC(C)c1ccc(NC(=O)CSc2nc(=O)n(Cc3ccccn3)c3c2CCC3)cc1,/,23.1µM*,-0.6,/,/,18.4µM*
c1c[nH]c(-c2ccn[nH]2)c1,/,/,12.1,/,/,/
COc1ccc(CN2CCN(C(=O)c3cc4ccc(OC)cc4nc3C)CC2)cc1,/,/,0.9,/,/,/
Cc1ccccc1NC(=S)N1CCN(c2ccccc2)CC1,10µM*,-15.9%,-3.6,20µM*,10.4,1.9%
CCC(=O)N1CCc2cc(Br)cc(S(=O)(=O)N3CCCCCC3)c21,-13.4%,?,-5.0,-22.7%,23.9,?
O=C(CCc1nc2ccccc2c(=O)[nH]1)N1CCN(S(=O)(=O)c2ccccc2Br)CC1,/,20.6µM*,-2.5,/,-20.0,?
Cc1cc(COc2ccccc2)oc1C(=O)O,5.01µM*,-4.9%,-1.8,6.31µM*,2.2,-8.7%
CCCCN(CCCC)CCNC(=O)c1cc(-c2cccnc2)nc2ccc(S(=O)(=O)N3CCC(C)CC3)cc12,/,3.66µM*,-1.0,/,/,-2.0%
O=C(N/N=C/c1cccs1)c1cc(-c2cccs2)nc2ccccc12,/,/,0.9,/,/,/
CC1(C)OC2C(CO)OC(n3cnc4c(=S)nc(N)[nH]c43)C2O1 (stereo unspecified),/,11.6µM*,-8.1,/,18.0,14.6µM*
COc1cc(OC)c(NC(=O)c2ncoc2-c2ccc(OC)c(OC)c2)cc1Cl,/,/,0.6,/,/,/
CCc1cccc(C)c1NC(=O)CCc1ncc(-c2ccc(F)cc2F)o1,/,/,19.3,/,/,/
Cc1ccc(S(=O)(=O)N2CCC(=O)N([C@H](COCc3cccc(C)c3)Cc3ccccc3)CC2)cc1,-1.5%[40.7 µM],/,/,-5.7%[40.7 µM],/,/
Cc1c(-c2nnc(-c3ccc(OC(C)C)cc3)o2)oc2ccccc12,/,/,0.1,/,/,/
